{"source": "PubChem BioAssay (NCATS)", "note": "Inconclusive results are not listed. Values without a mark were called inactive. The source made the active and inactive calls. Calls follow the shape of the dose curve; as a rule, active = well fitted cell-killing curve with a large enough effect; inconclusive = small, poorly fitted or top-dose-only effect; inactive = flat fitted curve, though single readings scatter. Potency is read from the fitted curve at half-maximal effect."}
{"test": "Quantitative highthroughput screen to assess conditional lethalithy of P12 Ichikawa cells grown in Human Plasma-Like Medium with dialyzed fetal bovine serum (HPLM+ds) (AID 1963879); also: nearly all actives have a fitted effect of over 35% in size", "details": "ATP luminescence, 48 h; Potency: viability; series mostly up to 45.8 µM; viability: at the top concentration", "from_the_text": "Assay Provider: Jason Cantor Ph.D.\nDepartment of Biochemistry\nUniversity of Wisconsin-Madison, Madison, WI, USA\nChemical screening studies have identified drug sensitivities across hundreds of cancer cell lines but most putative therapeutics fail to translate. Discovery and development of drug candidates in models that more accurately reflect nutrient levels in human blood is a major challenge. Here we performed high-throughput screens in conventional versus Human Plasma-Like Medium (HPLM) to identify compounds that were \"missed\" when screening using the artificial culture condition. Sets of conditional anticancer compounds spanned phases of clinical development and included non-oncology drugs were assessed. […] We also traced conditional phenotypes for several chemotherapeutics to availability of HPLM-specific metabolites and confirmed others for compounds whose reported targets are encoded by nonessential genes. Our findings establish generalizable strategies for exploiting conditional lethality in HPLM to reveal therapeutic candidates and mechanisms of action in cancer cells.\nDescribed herein are the results of each viability screens against three cell lines: NOMO1 (an acute myeloid leukemia cell line); P12-Ichikawa (a T-cell acute lymphoblastic leukemia); and SEM (a B-cell ALL). Each assay was screened using 3 different cell culture media: homemade human plasma-Like medium with 10% dialyzed fetal bovine serum (HPLM+ds); RPMI1640 with 10% untreated FBS and 5mM glucose (RPMI+s); and RPMI1640 with 10% dialyzed fetal bovine serum and 5 mM glucose (RPMI+ds).\nPROTOCOL TABLE (as described by Inglese J, Shamu CE and Guy RK. 2007)\nSEQUENCE No. (e.g., 1, 2, 3, etc.); […] (e.g., Cells, Incubation, Reagent, etc.); VALUE and DESCRIPTION.\n1; Cells; 5 uL; white, solid bottom 1536-well Greiner assay plate.\n2; Compounds; 23 nL; Kalypsis pin tool (Wako USA) equipped with a 1536-well pin head to transfer to the assay plates.\n3; Incubation; 48 hours; 37C incubation.\n4; Reagent; 3 uL; CellTiter Glo (Promega).\n5; Incubation; 5 min, room temperature\n6; Detection; Luminescence, Viewlux PerkinElmer.\nNOTES (numbers refer to Sequence numbers above)\n1. Briefly, 5 ul of cell reagent was dispensed using a Multidrop Combi Dispenser. The NOMO1 and SEM cells were plated at 500 cells/well and the P12-Ichikawa line at 1000 cells/well.\n2. After seeding the cells, 23 nL of MIPE 4.1 library compounds (in DMSO) were added to each plate using a Kalypsys 1536 Pintool dispenser. Bortezomib at final concentration of […] and DMSO were added to each plate as positive and negative controls respectively. For each screen, MIPE 4.1 compounds were added over an eleven-point concentration range […] in 3-fold dilutions.\n3. Each plate was covered with a stainless steel gasketed lid to prevent evaporation and incubated for 48 hour at 37C, 95% relative humidity, and 5% CO2.\n4-5. Three microliter CellTilter-GloTM luminescent substrate mix (Promega) reagent was added to the assay plate and incubated at room temperature for 5 min.\n6. The luminescence signal was measured using a ViewLux (PerkinElmer) multiplate reader with a 2 second exposure time per plate. Data for each compound were normalized as percent viability such that measurements for DMSO and the empty well controls in each plate were defined as 100% and 0%, respectively."}
{"smiles": "CCOC(=O)N1c2ccc(C(F)(F)F)cc2[C@@H](N(Cc2cc(C(F)(F)F)cc(C(F)(F)F)c2)C(=O)OC)C[C@H]1CC", "viability": "97.2%"}
{"smiles": "NC(=O)Nc1cc(-c2cccc(F)c2)sc1C(=O)N[C@H]1CCCNC1", "Potency": "1.87 µM (active)"}
{"smiles": "CCCCCNC(=O)N1CCC(CN(Cc2ccc(Cl)cc2)Cc2ccc([N+](=O)[O-])s2)C1", "note": "(stereo not given)", "viability": "82.7%"}
{"smiles": "CC[C@@H]([C@H](C)O)n1ncn(-c2ccc(N3CCN(c4ccc(OCC5CO[C@@](Cn6cncn6)(c6ccc(F)cc6F)C5)cc4)CC3)cc2)c1=O", "note": "(stereo not given in full)", "viability": "101%"}
{"smiles": "O=C(Nc1ccccc1Br)N[C@@H]1CCN(c2ccc(C(F)(F)F)cn2)C1", "viability": "94.4%"}
{"smiles": "Cn1c(CNc2ccc(C(=N)N)cc2)nc2cc(C(=O)N(CCC(=O)O)c3ccccn3)ccc21", "viability": "105% [at 23.2 µM]"}
{"smiles": "CCCc1nc(C)c2c(=O)[nH]c(-c3cc(S(=O)(=O)N4CCN(CC)CC4)ccc3OCC)nn12", "Potency": "16.6 µM (active)"}
{"smiles": "CCOc1cc2c(c(F)c1OCC)C(=N)N(CC(=O)c1cc(N3CCOCC3)c(OC)c(C(C)(C)C)c1)C2", "viability": "87.3%"}
{"smiles": "COc1cc(OC)cc(-c2ccc3ncc4ccc(=O)n(-c5ccc(N6CCNCC6)c(C(F)(F)F)c5)c4c3c2)c1", "Potency": "10.5 µM (active)"}
{"smiles": "CN[C@@H]1[C@@H](O)[C@@H](O[C@@H]2[C@@H](O)[C@H](O[C@H]3O[C@H](CN)[C@@H](O)[C@H](O)[C@@H]3O)[C@@H](N)C[C@@H]2NC(=O)[C@@H](O)CN)OC[C@]1(C)O", "viability": "99.4%"}
{"smiles": "Cc1ccc(S(=O)(=O)OCC(=O)Nc2ccc(C(=O)O)c(O)c2)cc1", "Potency": "23.5 µM (active)"}
{"smiles": "C=C(C)[C@@H]1CC[C@]2(C(=O)O)CC[C@]3(C)[C@H](CC[C@@H]4[C@@]5(C)CC[C@H](O)C(C)(C)[C@@H]5CC[C@]43C)[C@@H]12", "viability": "95%"}
{"smiles": "Cc1cc(Nc2ncc3c(n2)N(C)C(=O)N(c2cc(NC(=O)c4cccc(C(F)(F)F)c4)ccc2C)C3)n(C)n1", "Potency": "16.6 µM (active)"}
{"smiles": "CN[C@H]1[C@@H](O)[C@@H]2O[C@@H]3O[C@H](C)CC(=O)[C@]3(O)O[C@@H]2[C@@H](NC)[C@H]1O", "viability": "100%"}
{"smiles": "CC(C)(C)Cn1c(N)nc2ccc(-c3[nH]c(C(C)(C)C)nc3-c3ccc(F)cc3)nc21", "viability": "103%"}
{"smiles": "NC(=O)Cc1cccc(C(=O)c2ccccc2)c1N", "viability": "98.2%"}
{"smiles": "CCC(c1ccc(O)cc1)C(CC)c1ccc(O)cc1", "note": "(stereo not given)", "viability": "96.3%"}
{"smiles": "CC(C)N(CC[C@H](c1ccccc1)c1cc(CO)ccc1O)C(C)C", "viability": "101%"}
{"smiles": "COc1ccc([C@@H]2CC(=O)c3c(O)cc(O[C@@H]4O[C@H](CO[C@@H]5O[C@@H](C)[C@H](O)[C@@H](O)[C@@H]5O)[C@@H](O)[C@H](O)[C@@H]4O)cc3O2)cc1O", "Potency": "inactive"}
{"smiles": "CN(C)CC(C)(C)CNc1nn2c(-c3ccccc3)nnc2cc1C1CCC1", "Potency": "10.5 µM (active)"}
{"smiles": "CC(=O)N(C)C1(c2ccccc2)CCN(CCC[C@]2(c3ccc(Cl)c(Cl)c3)CCCN(C(=O)c3ccccc3)C2)CC1", "Potency": "2.96 µM (active)"}
{"smiles": "Cc1cccc(Nc2nc(-c3ccncc3)cs2)c1", "viability": "94.2%"}
{"smiles": "CN(C)S(=O)(=O)c1ccc2c(c1)C(=Cc1cc3c([nH]1)CCCC3)C(=O)N2", "viability": "103%"}
{"smiles": "C[C@]12CC[C@H](O)CC1=CC[C@@H]1[C@H]2CC[C@]2(C)C(c3cccnc3)=CC[C@H]12", "viability": "98.7% [at 23.2 µM]"}
{"smiles": "C[C@@H]1[C@H](C)CC[C@]2(C(=O)O)CC[C@]3(C)C(=CC[C@@H]4[C@@]5(C)C[C@@H](O)[C@H](O)[C@@](C)(CO)[C@H]5CC[C@]43C)[C@@H]12", "viability": "94.2%"}
{"smiles": "N=c1nc(N2CCCCC2)cc(N)n1O", "viability": "101%"}
{"smiles": "CC1(C)CCC(C)(C)c2cc(NC(=O)c3ccc(C(=O)O)cc3)ccc21", "viability": "90%"}
{"smiles": "CS(=O)(=O)c1ccc(-c2cnc(N)c(C(=O)Nc3ccccc3)n2)cc1", "viability": "81.7%"}
{"smiles": "NC1=N[C@H]2[C@H](CS[C@H]2CCCCC(=O)O)N1", "viability": "96.1% [at 23.2 µM]"}
{"smiles": "CNC(=O)c1cc(Oc2ccc(NC(=O)Nc3cc(C(C)(C)C)nn3-c3ccc4ncccc4c3)c(F)c2)ccn1", "viability": "97.2%"}
{"smiles": "COc1cc([C@@H](CC(=O)O)c2ccc(C)c(CN3C[C@@H](C)Oc4ccccc4S3(=O)=O)c2)cc2nnn(C)c12", "Potency": "8.31 µM (active)"}
{"smiles": "O=C(O)[C@H]1O[C@H](Oc2cc3oc(-c4ccccc4)cc(=O)c3c(O)c2O)[C@H](O)[C@@H](O)[C@H]1O", "viability": "88.2%"}
{"smiles": "CCN1CCN(CC(=O)Nc2ccc(-c3cccc4c(=O)cc(N5CCOCC5)oc34)c3sc4ccccc4c23)CC1", "viability": "94.2%"}
{"smiles": "CN(C)CCN1C(=O)c2cccc3cc(N)cc(c23)C1=O", "Potency": "18.7 µM (active)"}
{"smiles": "O=C1Nc2ccc(I)cc2C1=Cc1cc(Br)c(O)c(Br)c1", "viability": "92.2%"}
{"smiles": "Cc1c(O)cccc1C(=O)N[C@@H](CSc1ccccc1)[C@H](O)CN1C[C@H]2CCCC[C@@H]2C[C@@H]1C(=O)NC(C)(C)C", "viability": "101%"}
{"smiles": "CCOC(=O)[C@H](CCc1ccccc1)N[C@@H](C)C(=O)N1CCCC1C(=O)O", "note": "(stereo not given in full)", "viability": "105%"}
{"smiles": "CCCCn1c(=O)n(Cc2ccccc2F)c(=O)c2[nH]c(Cc3ccc(NC(C)=O)cc3)nc21", "viability": "103%"}
{"smiles": "CN1C(C(=O)Nc2ccccn2)=C(O)c2sccc2S1(=O)=O", "viability": "103%"}
{"smiles": "O=C1CCC(N2C(=O)c3ccccc3C2=O)C(=O)N1", "note": "(stereo not given)", "viability": "95.8%"}
